# Results filed as inconclusive are left out. Active and inactive are the calls of the source. How the source made its calls, unless noted: active means hit-call score of the fitted dose curve at least 0.9, where 1 is the maximum; inconclusive means response in the unintended direction; inactive means score below 0.9.
# What was measured:
# [1] = biological target: mouse Estrogen Receptor alpha (Era), Esr1 (gene 13982) (UniProt P19785); test: NVS_NR_mERa: NovaScreen (NVS) Nuclear Receptor Binding Assay for mouse Estrogen Receptor alpha (Era) (AID 2283378);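 further: hit means loss of bound radioligand signal relative to DMSO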
# Method in brief: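 Cell-free radioligand competitive displacement binding, read by filter-based scintillation counting 18 h after dosing. Primary screen run in duplicate at 25 uM, actives retested in concentration series; loss of signal versus DMSO.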
# [2] = biological target: Estrogen receptor (Homo sapiens) + Estrogen receptor beta (Homo sapiens) (UniProt P03372+Q92731); test: OT_ER_ERaERb_1440: Odyssey Thera (OT) 24-hour HEK293T Protein-Complementation Assay for Estrogen Receptor-alpha/-beta Homodimer (AID 2283356);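 further: heteromer of ER alpha and ER beta binding domains; hits raise reporter fluorescence and both agonists and antagonists give an increase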
# Method in brief: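 HEK293T stably expressing a PCA of ER alpha LBD (aa 310-547) and ER beta LBD (aa 263-489). After 24 h compound exposure, mean fluorescence intensity in nucleus (agonists) or nucleus and cytoplasm (antagonists) measured by laser scanning cytometry versus vehicle.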
# [3] = biological target: human CYP2D6, CYP2D6 (gene 1565) (UniProt P10635); test: NVS_ADME_hCYP2D6: NovaScreen (NVS) CYP450-related Enzyme Activity (ADME) Assay for human CYP2D6 (AID 2283107)
# Method in brief: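 Cell-free assay using recombinant human CYP2D6 expressed in insect cells, with a fluorogenic substrate read after 1 h. Primary screen in duplicate at 10 uM; actives followed up in concentration series. Loss of signal fitted relative to acetonitrile.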
# [4] = biological target: Androgen Receptor/SRC-1 Co-activator, AR (gene 367) (UniProt P10275); test: OT_AR_ARSRC1_0960: Odyssey Thera (OT) 16-hour HEK293T Protein-Complementation Assay for Androgen Receptor/SRC-1 Co-activator (AID 2283353);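 further: actives raise the signal above DMSO so potency reflects increased AR and SRC-1 complex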
# Method in brief: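 Sixteen-hour cell assay: Venus halves fused to AR and SRC-1 in HEK293T report binding. Images at 488/635 nm give an N/C ratio in the 488 nm channel over ≥400 cells, analysed as signal increase over DMSO.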
# [5] = biological target: Androgen Receptor/SRC-1 Co-activator, AR (gene 367) (UniProt P10275); test: OT_AR_ARSRC1_0480: Odyssey Thera (OT) 8-hour HEK293T Protein-Complementation Assay for Androgen Receptor/SRC-1 Co-activator (AID 2283354);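 further: hits raise the complementation signal above DMSO so AC50 marks enhancers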
# Method in brief: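 Reconstituted split-Venus YFP signal from AR–SRC-1 interaction, read by imaging 8 h post-dose in stable HEK293T lines. The 488 nm nucleus-to-cytoplasm ratio (≥400 cells/image) was fitted upward against DMSO.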
# [6] = biological target: Agonist Androgen Response Element (ARE), AR (gene 367) (UniProt P10275); test: OT_AR_ARELUC_AG_1440: Odyssey Thera (OT) 24-hour CHO-K1 Luciferase Assay for Agonist Androgen Response Element (ARE) (AID 2283379)
# Method in brief: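 Readout: luciferase bioluminescence from CHO-K1 ARE-luc cells, measured 24 h post-dosing; agonism = increased mean luminescence vs DMSO controls, fitted in positive direction.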
# AR (gene 367) = AR (gene 367) (UniProt P10275); test: ACEA_AR_antagonist_80hr: ACEA Biosciences xCELLigence Real-Time Cell Analysis on Androgen Receptor Antagonism for Proliferation (AID 2283787);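 further: 22Rv1 human prostate cancer cells with growth followed by electrical impedance; hits lower the impedance growth signal relative to DMSO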
# Method in brief: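 Impedance-based real-time growth of 22Rv1 prostate cells, read 80 h after dosing. Eight concentrations, 1:4 series, top 100 uM final (0.5% DMSO), n = 2; signal decrease scored against DMSO.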
# [7] = biological target: Nucleoli Translocation, AR (gene 367) (UniProt P10275); test: UPITT_HCI_U2OS_AR_TIF2_Nucleoli_Agonist: University of Pittsburgh U2OS Androgen Receptor-Transcriptional Intermediary Factor 2 (AR-TIF2) Agonism High Content Imaging Assay for Nucleoli Translocation (AID 2283998)
# Method in brief: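 U2OS cells expressing RFP-tagged human AR and GFP-tagged TIF2; red fluorescence in nucleoli quantified by high-content imaging. Primary screen at 20 uM final (0.2% DMSO); concentration-response 0.195–50 uM (0.5% DMSO), fitted upward versus DMSO.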
# [8] = biological target: Ratio of Nucleoli Translocation and Cytoplasm, AR (gene 367) (UniProt P10275); test: UPITT_HCI_U2OS_AR_TIF2_Nucleoli_Cytoplasm_Ratio_Antagonist: University of Pittsburgh U2OS Androgen Receptor-Transcriptional Intermediary Factor 2 (AR-TIF2) Antagonism High Content Imaging Assay for Ratio of Nucleoli Translocation and Cytoplasm (AID 2283999);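 further: antagonists lower the DHT-driven ratio of nucleolar to cytoplasmic red signal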
# Method in brief: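 This antagonist-mode endpoint tracks AR-RFP localisation, the nucleolus-to-cytoplasm intensity ratio, in TIF2-GFP-coexpressing U2OS cells. DMSO stays at or below 0.5%; testing spans 20 uM single-dose and 0.195–50 uM series, with DHT setting the activity baseline.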
# [9] = biological target: Ratio of Nucleoli Translocation and Cytoplasm, AR (gene 367) (UniProt P10275); test: UPITT_HCI_U2OS_AR_TIF2_Nucleoli_Cytoplasm_Ratio_Agonist: University of Pittsburgh U2OS Androgen Receptor-Transcriptional Intermediary Factor 2 (AR-TIF2) Agonism High Content Imaging Assay for Ratio of Nucleoli Translocation and Cytoplasm (AID 2284000);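 further: hits raise the red nucleolar to cytoplasm ratio above vehicle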
# Method in brief: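 Compounds tested at 20 uM final in primary screen (0.2% DMSO) and 0.195-50 uM final in dose-response (0.5% DMSO). Imaging of human U2OS cells bearing RFP-AR and GFP-TIF2; endpoint is nucleoli/cytoplasm red signal ratio, positive direction relative to DMSO.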
# [10] = biological target: sheep Cyclooxygenase-1 (Cox1), PTGS1 (gene 443551) (UniProt P05979); test: NVS_ENZ_oCOX1: NovaScreen (NVS) Enzymatic Assay for sheep Cyclooxygenase-1 (Cox1) (AID 2283239);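 further: actives reduce cyclooxygenase activity so potencies are for inhibitors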
# Method in brief: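 COX1 from ovine seminal vesicles, activity read colorimetrically about 0.66 h after dosing. Primary screen in duplicate at 25 uM; actives retested in concentration series; loss of signal fitted versus DMSO.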
# [11] = biological target: human Peripheral-type Benzodiazepine Receptor (PBR), TSPO (gene 706) (UniProt P30536); test: NVS_MP_hPBR: NovaScreen (NVS) Membrane Protein Assay for human Peripheral-type Benzodiazepine Receptor (PBR) (AID 2283331);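 further: hits reduce radioligand binding relative to DMSO baseline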
# Method in brief: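 Cell-free binding to human colonic membrane preparations measured by filter-based scintillation counting after 1 h. Compounds first run at 25 uM in duplicate, then concentration series for actives; signal loss against DMSO baseline.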
# [12] = biological target: Muscarinic acetylcholine receptor M2 (Homo sapiens) (UniProt P08172); test: NVS_GPCR_hM2: NovaScreen (NVS) G Protein-Coupled Receptor Assay for human Muscarinic, M2 Receptor (AID 2283273)
# Method in brief: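 CHO-expressed human M2 receptor preparation, competitive displacement of a radioligand read by filter-based scintillation counting after 1 h. Single 25 uM duplicate screen, then concentration-response follow-up of actives; DMSO baseline.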
# [13] = biological target: human Thyroid Receptor Alpha (TRa), THRA (gene 7067) (UniProt P10827); test: NVS_NR_hTRa_Antagonist: NovaScreen (NVS) Nuclear Receptor Binding Assay for human Thyroid Receptor Alpha Antagonism (TRa) (AID 2283362);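 further: activity is loss of signal relative to DMSO baseline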
# Method in brief: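 Cell-free AlphaLISA chemiluminescent binding read 1 h after dosing, antagonist mode; signal loss versus DMSO baseline. Primary screen in duplicate at 25 uM, then concentration series for actives.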
# [14] = CEETOX_H295R_11DCORT: CeeTox H295R High-throughput Steroidogenesis Assay for 11-Deoxycortisol (11DCORT) (AID 2283432; active means hit-call score of the fitted dose curve at least 0.9, where 1 is the maximum; inactive means score below 0.9); details: actives raise or lower the signal
# Method in brief: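 Steroidogenesis in human H295R cells: 48 h chemical exposure after forskolin priming, 11-deoxycortisol measured by LC-MS/MS.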
# [15] = CEETOX_H295R_CORTIC: CeeTox H295R High-throughput Steroidogenesis Assay for Corticosterone (CORTIC) (AID 2283437; active means hit-call score of the fitted dose curve at least 0.9, where 1 is the maximum; inactive means score below 0.9); details: actives raise or lower the signal
# Method in brief: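 Medium corticosterone was quantified by tandem mass spectrometry following 48 hours of chemical exposure (0.1% DMSO) in human H295R cells previously stimulated 48 hours with 10 uM forskolin. Viability checked by MTT; chemicals diluted and retested when viability fell below 70%.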
# [16] = CEETOX_H295R_CORTISOL: CeeTox H295R High-throughput Steroidogenesis Assay for Cortisol (AID 2283438; active means hit-call score of the fitted dose curve at least 0.9, where 1 is the maximum; inactive means score below 0.9;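 further: cortisol secreted into medium quantified by LC-MS/MS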); details: actives raise or lower the signal
# Method in brief: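 Steroidogenesis in H295R, per modified OECD 456: 48 h forskolin (10 uM), then 48 h exposure, 0.1% DMSO. Cortisol by extraction and tandem MS; viability by MTT (570/650 nm); cytotoxic chemicals diluted and re-tested.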
# [17] = CEETOX_H295R_DOC: CeeTox H295R High-throughput Steroidogenesis Assay for DOC (AID 2283439; active means hit-call score of the fitted dose curve at least 0.9, where 1 is the maximum; inactive means score below 0.9); details: actives raise or lower the signal
# Method in brief: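 H295R, fsk 10 uM ×48 h pre, cmpd ×48 h (0.1% DMSO). Media → MTBE extr. → LC-MS/MS, DOC. Bidirectional fit vs DMSO; MTT viability same wells, re-test diluted if <70%.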
# [18] = CCTE_Shafer_MEA_dev_firing_rate_mean: CCTE's Neural Network Formation Assay for Mean Firing Rate, Shafer Lab (AID 2284031; active means hit-call score of the fitted dose curve at least 0.9, where 1 is the maximum; inactive means score below 0.9;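 further: AUC of well mean spike rate recorded on DIV 5 7 9 and 12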)
# Method in brief: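 Extracellular spike frequency, AUC over DIV 5–12 recordings, in rat cortical neuron MEA cultures dosed from plating; loss direction vs DMSO.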
# [19] = biological target: human Dopamine Transporter (DAT), SLC6A3 (gene 6531) (UniProt Q01959); test: NVS_TR_hDAT: NovaScreen (NVS) Transporter Assay for human Dopamine Transporter (DAT) (AID 2283374);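 further: activity means loss of bound radioligand signal relative to DMSO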
# Method in brief: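 Duplicate single-point screening at 25 uM preceded concentration-series follow-up of actives. Binding was measured by competitive displacement of a radioligand from DAT protein, filter-counted by scintillation 1 h after dosing. Decrease relative to DMSO taken as activity.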
# Chain of sheep Cyclooxygenase-1 (Cox1), PTGS1 (gene 443551) (P05979 whole entry, looked up): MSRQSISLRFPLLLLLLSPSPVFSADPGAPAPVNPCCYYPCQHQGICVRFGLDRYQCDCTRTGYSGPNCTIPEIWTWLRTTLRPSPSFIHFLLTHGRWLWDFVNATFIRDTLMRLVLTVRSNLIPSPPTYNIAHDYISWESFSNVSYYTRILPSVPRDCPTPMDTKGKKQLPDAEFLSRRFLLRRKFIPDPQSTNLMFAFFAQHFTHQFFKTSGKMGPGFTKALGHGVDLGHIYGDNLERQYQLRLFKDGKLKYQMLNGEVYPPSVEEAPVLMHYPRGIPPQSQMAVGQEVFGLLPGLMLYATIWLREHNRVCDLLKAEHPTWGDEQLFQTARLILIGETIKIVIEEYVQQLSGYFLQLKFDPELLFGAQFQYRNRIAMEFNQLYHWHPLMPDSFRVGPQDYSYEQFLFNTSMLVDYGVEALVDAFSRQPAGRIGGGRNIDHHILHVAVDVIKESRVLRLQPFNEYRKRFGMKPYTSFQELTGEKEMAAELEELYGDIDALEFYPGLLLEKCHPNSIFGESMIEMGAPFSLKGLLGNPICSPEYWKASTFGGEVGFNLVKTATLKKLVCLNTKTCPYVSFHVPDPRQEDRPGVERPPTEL
# Chain of mouse Estrogen Receptor alpha (Era), Esr1 (gene 13982) (P19785 whole entry, looked up): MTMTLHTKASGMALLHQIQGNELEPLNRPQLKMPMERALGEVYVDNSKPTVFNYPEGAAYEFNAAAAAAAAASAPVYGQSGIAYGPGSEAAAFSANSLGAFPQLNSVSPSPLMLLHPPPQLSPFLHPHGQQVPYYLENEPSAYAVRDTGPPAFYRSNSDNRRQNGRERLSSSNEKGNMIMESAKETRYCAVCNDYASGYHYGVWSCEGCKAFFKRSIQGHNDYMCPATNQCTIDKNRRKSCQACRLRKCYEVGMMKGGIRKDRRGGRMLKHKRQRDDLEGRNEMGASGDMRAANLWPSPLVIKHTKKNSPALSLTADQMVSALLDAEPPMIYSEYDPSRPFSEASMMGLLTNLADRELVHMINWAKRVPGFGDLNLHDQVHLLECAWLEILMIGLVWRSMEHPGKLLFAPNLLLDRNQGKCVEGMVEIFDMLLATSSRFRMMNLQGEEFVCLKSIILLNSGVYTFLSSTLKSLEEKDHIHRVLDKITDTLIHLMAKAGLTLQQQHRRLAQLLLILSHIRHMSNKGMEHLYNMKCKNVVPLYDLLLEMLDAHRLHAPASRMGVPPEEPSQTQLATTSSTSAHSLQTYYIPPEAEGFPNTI
# Chain of human CYP2D6, CYP2D6 (gene 1565) (P10635 whole entry, looked up): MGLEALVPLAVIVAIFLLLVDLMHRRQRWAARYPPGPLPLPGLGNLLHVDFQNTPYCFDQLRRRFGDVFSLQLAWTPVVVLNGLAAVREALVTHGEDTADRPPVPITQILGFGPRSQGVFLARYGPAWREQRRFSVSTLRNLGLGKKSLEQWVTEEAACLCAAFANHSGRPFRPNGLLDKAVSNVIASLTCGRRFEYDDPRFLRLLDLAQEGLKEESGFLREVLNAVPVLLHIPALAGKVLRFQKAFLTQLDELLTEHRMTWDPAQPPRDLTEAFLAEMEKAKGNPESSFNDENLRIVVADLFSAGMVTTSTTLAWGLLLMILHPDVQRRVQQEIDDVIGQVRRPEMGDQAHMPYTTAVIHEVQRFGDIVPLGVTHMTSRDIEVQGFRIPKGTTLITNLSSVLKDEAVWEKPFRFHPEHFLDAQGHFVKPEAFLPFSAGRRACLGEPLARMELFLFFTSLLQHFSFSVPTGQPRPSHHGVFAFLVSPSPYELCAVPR
# Chain of human Peripheral-type Benzodiazepine Receptor (PBR), TSPO (gene 706) (P30536 whole entry, looked up): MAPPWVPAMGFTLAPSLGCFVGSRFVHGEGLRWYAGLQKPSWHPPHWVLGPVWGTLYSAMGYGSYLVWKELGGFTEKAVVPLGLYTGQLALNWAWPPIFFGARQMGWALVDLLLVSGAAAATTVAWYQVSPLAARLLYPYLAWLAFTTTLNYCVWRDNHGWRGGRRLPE
# Chain of Estrogen receptor (Homo sapiens) + Estrogen receptor beta (Homo sapiens) (P03372 whole entry, looked up, the tested form may be a part): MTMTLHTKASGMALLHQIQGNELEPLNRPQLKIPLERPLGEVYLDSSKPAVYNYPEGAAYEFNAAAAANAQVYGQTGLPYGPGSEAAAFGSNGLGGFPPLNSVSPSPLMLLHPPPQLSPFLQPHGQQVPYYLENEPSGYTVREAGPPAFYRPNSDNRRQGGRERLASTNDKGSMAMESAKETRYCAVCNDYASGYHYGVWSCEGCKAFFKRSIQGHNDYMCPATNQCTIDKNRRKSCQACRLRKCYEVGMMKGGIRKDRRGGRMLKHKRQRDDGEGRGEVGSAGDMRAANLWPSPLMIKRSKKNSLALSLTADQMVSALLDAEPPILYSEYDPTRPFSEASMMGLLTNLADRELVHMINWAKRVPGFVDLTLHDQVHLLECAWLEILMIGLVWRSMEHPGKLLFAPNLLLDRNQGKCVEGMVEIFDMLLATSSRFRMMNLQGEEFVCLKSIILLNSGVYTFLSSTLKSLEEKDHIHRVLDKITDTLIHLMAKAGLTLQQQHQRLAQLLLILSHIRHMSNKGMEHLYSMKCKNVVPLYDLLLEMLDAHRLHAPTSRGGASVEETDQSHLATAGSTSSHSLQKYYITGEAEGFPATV
# Chain of Estrogen receptor (Homo sapiens) + Estrogen receptor beta (Homo sapiens) (Q92731 whole entry, looked up, the tested form may be a part): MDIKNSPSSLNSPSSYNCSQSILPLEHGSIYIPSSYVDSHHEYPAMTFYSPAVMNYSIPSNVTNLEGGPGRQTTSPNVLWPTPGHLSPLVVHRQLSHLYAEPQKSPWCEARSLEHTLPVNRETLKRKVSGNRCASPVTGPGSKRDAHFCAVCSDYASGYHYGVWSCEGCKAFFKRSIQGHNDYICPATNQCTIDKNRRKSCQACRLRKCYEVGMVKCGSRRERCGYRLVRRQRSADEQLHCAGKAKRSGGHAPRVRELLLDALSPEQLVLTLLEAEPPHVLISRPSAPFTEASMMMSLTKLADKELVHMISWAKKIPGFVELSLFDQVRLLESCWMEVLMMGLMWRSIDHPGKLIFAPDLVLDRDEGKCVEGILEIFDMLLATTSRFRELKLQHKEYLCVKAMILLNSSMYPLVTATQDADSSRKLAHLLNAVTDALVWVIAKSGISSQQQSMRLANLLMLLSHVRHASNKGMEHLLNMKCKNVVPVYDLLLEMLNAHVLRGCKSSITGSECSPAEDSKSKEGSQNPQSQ
# Chain of Ratio of Nucleoli Translocation and Cytoplasm, AR (gene 367) (P10275 whole entry, looked up): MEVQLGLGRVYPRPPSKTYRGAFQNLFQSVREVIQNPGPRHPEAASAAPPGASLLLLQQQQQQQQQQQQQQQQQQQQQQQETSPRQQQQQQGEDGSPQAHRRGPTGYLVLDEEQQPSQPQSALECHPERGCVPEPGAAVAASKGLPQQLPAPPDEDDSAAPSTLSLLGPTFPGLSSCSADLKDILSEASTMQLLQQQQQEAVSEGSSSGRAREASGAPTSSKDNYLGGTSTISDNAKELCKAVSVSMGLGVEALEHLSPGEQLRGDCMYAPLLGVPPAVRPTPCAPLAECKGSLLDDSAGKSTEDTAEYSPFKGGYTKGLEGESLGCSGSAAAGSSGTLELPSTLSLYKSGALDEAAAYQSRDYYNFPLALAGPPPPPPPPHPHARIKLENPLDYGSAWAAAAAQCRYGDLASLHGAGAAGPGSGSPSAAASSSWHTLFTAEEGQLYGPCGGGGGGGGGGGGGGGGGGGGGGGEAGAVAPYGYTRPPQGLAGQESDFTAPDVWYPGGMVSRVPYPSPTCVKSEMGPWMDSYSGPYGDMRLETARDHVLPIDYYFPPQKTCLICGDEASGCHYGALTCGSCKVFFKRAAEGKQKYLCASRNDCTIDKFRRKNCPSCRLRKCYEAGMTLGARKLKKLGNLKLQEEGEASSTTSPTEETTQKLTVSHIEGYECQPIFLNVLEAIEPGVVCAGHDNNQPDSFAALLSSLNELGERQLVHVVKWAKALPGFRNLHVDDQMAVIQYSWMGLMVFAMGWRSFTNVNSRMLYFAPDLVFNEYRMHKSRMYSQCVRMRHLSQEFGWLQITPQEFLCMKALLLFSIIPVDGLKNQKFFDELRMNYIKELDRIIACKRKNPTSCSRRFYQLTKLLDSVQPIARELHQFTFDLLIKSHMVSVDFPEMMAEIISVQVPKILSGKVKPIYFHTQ
# Chain of Androgen Receptor/SRC-1 Co-activator, AR (gene 367) (P10275 whole entry, looked up, the tested form may be a part): as the sequence (P10275 whole entry, looked up) above
# Chain of Agonist Androgen Response Element (ARE), AR (gene 367) (P10275 whole entry, looked up): as above
# Chain of Nucleoli Translocation, AR (gene 367) (P10275 whole entry, looked up): as above
# Chain of AR (gene 367) (P10275 whole entry, looked up): as above
# Chain of human Thyroid Receptor Alpha (TRa), THRA (gene 7067) (P10827 whole entry, looked up): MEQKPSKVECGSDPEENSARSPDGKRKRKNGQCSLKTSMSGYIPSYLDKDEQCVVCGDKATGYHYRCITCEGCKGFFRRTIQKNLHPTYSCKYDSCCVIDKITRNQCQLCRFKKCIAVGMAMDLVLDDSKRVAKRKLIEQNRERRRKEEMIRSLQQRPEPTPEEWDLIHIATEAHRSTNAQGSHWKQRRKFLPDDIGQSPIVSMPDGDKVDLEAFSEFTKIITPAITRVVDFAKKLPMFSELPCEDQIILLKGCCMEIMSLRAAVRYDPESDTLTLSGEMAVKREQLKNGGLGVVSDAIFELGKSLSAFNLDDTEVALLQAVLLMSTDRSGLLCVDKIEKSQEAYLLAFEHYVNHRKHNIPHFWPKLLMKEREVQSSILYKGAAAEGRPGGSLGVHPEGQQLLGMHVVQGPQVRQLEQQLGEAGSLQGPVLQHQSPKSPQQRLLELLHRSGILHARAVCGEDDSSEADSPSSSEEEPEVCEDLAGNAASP
smiles,measurement,setting,value
C=CC(C)(CCC=C(C)C)OC(=O)c1ccccc1 (stereo unspecified),outcome,[1],inactive
CCCCCCC1CCC(=O)O1 (stereo unspecified),outcome,[2],inactive
Sc1nc2ccccc2s1,AC50,[3],3 µM (active)
O=C(c1ccccc1)c1ccccc1O,outcome,[4],inactive
same,outcome,[5],inactive
same,outcome,[6],inactive
same,outcome,AR (gene 367),inactive
same,outcome,[7],inactive
same,outcome,[8],inactive
same,outcome,[9],inactive
CC(C)CC(=O)O,AC50,[10],25 µM (active)
CO[Si](CCCNCCN)(OC)OC,outcome,[4],inactive
same,outcome,[5],inactive
same,outcome,[6],inactive
same,outcome,AR (gene 367),inactive
same,outcome,[7],inactive
same,outcome,[8],inactive
same,outcome,[9],inactive
CN(C)c1ccc(C(c2ccccc2)c2ccc(N(C)C)cc2)cc1,AC50,[11],2.78 µM (active)
Clc1ccccn1,outcome,[12],inactive
Cc1cc(C)c(S(=O)(=O)O)cc1N=Nc1cc(S(=O)(=O)O)c2ccccc2c1O,outcome,[4],inactive
same,outcome,[5],inactive
same,AC50,[13],29.5 µM (active)
same,outcome,[6],inactive
same,outcome,AR (gene 367),inactive
same,outcome,[7],inactive
same,outcome,[8],inactive
same,outcome,[9],inactive
CCO[Si](CCCN)(OCC)OCC,outcome,[14],inactive
same,outcome,[15],inactive
same,outcome,[16],inactive
same,outcome,[17],inactive
CC1(C)S[C@@H]2[C@H](NC(=O)[C@H](N)c3ccccc3)C(=O)N2[C@H]1C(=O)O,outcome,[18],inactive
COC(OC)C(C)c1ccccc1 (stereo unspecified),outcome,[1],inactive
CN(C)CCC(c1ccc(Cl)cc1)c1ccccn1 (stereo unspecified),AC50,[3],5 µM (active)
same,AC50,[12],10.3 µM (active)
same,AC50,[19],2.54 µM (active)
same,outcome,[18],inactive
N#CCN(CC#N)CCN(CC#N)CC#N,outcome,[10],inactive
c1ccc(CNc2ncnc3nc[nH]c23)cc1,outcome,[14],inactive
same,outcome,[15],inactive
same,outcome,[16],inactive
same,outcome,[17],inactive
CCC(C)NC(N)=O (stereo unspecified),AC50,[19],26.9 µM (active)
NC(N)=Nc1nc(CSCCC(N)=NS(N)(=O)=O)cs1,outcome,[18],inactive
O=C(C(=O)c1ccccc1)c1ccccc1,AC50,[11],9.56 µM (active)
same,AC50,[19],1.07 µM (active)
Cc1cc2nc3c(=O)[nH]c(=O)nc-3n(C[C@H](O)[C@H](O)[C@H](O)CO)c2cc1C,outcome,[1],inactive
Cc1cc(O)cc(C)c1Cl,AC50,[11],8.12 µM (active)
same,outcome,[14],inactive
same,outcome,[15],inactive
same,outcome,[16],inactive
same,outcome,[17],inactive
COC(=O)c1ccccc1,outcome,[10],inactive
CCCCCCCCCCCCCCCCCC[N+](C)(C)C,AC50,[3],0.826 µM (active)
same,AC50,[12],1.06 µM (active)
same,AC50,[19],2.52 µM (active)
C=C1CC[C@H]2C[C@@H]1C2(C)C,outcome,[2],inactive
same,outcome,[13],inactive
CC1=NN(c2cc(Cl)c(S(=O)(=O)O)cc2Cl)C(=O)C1N=Nc1ccc(S(=O)(=O)O)cc1 (stereo unspecified),outcome,[13],inactive
CCOC(=O)c1ccccc1,outcome,[2],inactive

# From PubChem BioAssay (EPA / NIEHS)
